Results on 32 molecules are retold here after the supplement of paper PMC12632987.

First the molecules themselves.
B1: GBRAPL2_128_7286 (protein)
chain: MKLVEIDIDIKNKEEYELAKAVLDDIAKNSSPKVAKLADAAKDMAEEAAKEGYKEKVTVADILTDEEAEELKKLLEELKEKYGKEKVEKVIKLTVDDLPP
B2: GBRAPL2_128_7297 (protein)
chain: MKLVEIDIDINNEEEAKLVIEVLEEIAKEGSEEVKKLAEAAKDLAESLAEEGYGEKGTVVDILSEEDAKELKELYEKLSKKYGKEKIEKRIKLEVDDIPP
B3: GBRAPL2_128_7284 (protein)
chain: MKLVEIDITVKNEEEYELVLKVLTEIAERGSPAVAKLADAAKDMVEEEKKEGFKDGVTVADVLSDEDAAELKALYEELAEKYGKEKVNKHIKLTVDDLPP
B4: GBRAPL2_151_7304 (protein)
chain: GWKEEAIKALEKAAKAAEEAAAALPESQELERTELELLAGGFEADAILIEETDDEEEIKRLVKEAAERAEDAAKLAKKLGLEEQAKKLEKIAKELKKLAK
B5: GBRAPL2_128_7279 (protein)
chain: MKIVEIDIDVENEEEYKLAKEVLEKIAEEGSPEVAKLADAALDLVEENEEDGFDEKFTAVDILSEEDAEELKELFEELAEKLGKEKVEKVIKLEIDDIPP
B6: GBRAPL2_128_7298 (protein)
chain: MKLVEIDIDIENEEEAKLVLEILDEIAKRGSPEVKKLADAAKDLAESLAESGYGEKGTVVDILSEEDAEELKKLYEELAKEYGEEKVKKRIKLEVDDIPP
B7: GBRAPL2_128_7282 (protein)
chain: MKLVTIDVTVENEEEYNLAVEVFDEIIEEGSEKVADLADAAKDMLESSKENGYKENVSVADILSDEDAEELRELFEELAKKYGEEKVKKIIELTIDDLPP
B8: GBRAPL2_128_7288 (protein)
chain: MKLVTLDVDVEDEEEYELALEVLTRLAERGSPAVARLADAARDMVEEAKEEGYDEEVAVTDILSEEDAEELRALYEELAAELGAERVSRVIRLEVDDLPP
B9: GBRAPL2_128_7291 (protein)
chain: MKLVEISVKVENEEEYELAKKVLSDIAEKSSPEVAKLADAARDMLEENKEEGYNVGVTVADILSEEQAEELRKLFEEVAKEYGKEKVEKIIELTVDDLPP
B10: GBRAPL2_151_7301 (protein)
chain: SWKEEAIKALEEAAKIAEEAVEKLSEEQELEKTEFELIAGGMDALKALIEETDDEELIKKYVERGAELVKDAAEIAKELGLEELAKKFEKLAKELEKLSK
B11: GBRAPL2_128_7273 (protein)
chain: MYLVEIDIDVKDEESYNLAVEILDEIAKNSSEKVKDLAEAARDMAEIAYENGFDEKVVVVDIVSEEEAEELKKIYEEIKKKKGEEKVNSVVELEIDEVEP
B12: GBRAPL2_151_7300 (protein)
chain: EWKEEAIKALEEAAKIAEEAVEKLDESQELEKTEFELIAGGLDALKALIEETDDEEKIREYVKRGAELVKDAAKIAKELGLEEEAKKFEKLAKKLEELSK
B13: GBRAPL2_128_7292 (protein)
chain: MKLVEIDLDIKNEEEYELAKKVLTELARESSPAVADLANAALDMVEEAKKDGFKDKYVVADVLSPEDAAELEALFNRLAERYGAEKVRKVIQLEVSDIPP
B14: GBRAPL2_128_7290 (protein)
chain: MKLVTIDVTIKNEEEYNLAVKVLKELAEKGSPKVADLADAARDMVEEAKKEGYNENVSVADILSEEDAEELKKLYEELAKKYGEEKVKSIIKLTIDDIPP
B15: GBRAPL2_151_7302 (protein)
chain: SWKEKIIKALEEAAKIAEEAVEKLSESQELEKTEFELIAGGLDALRALIEETDDEEEIRRLARRAAELTKDGAEIAKKLGLEEEAEKFEKRAKELEELAE
B16: GBRAPL2_128_7280 (protein)
chain: MKLVEISVTVENEEEYELAKKVLTEIAEKGSPEVAKLADAALDLVESNKEDGFDEAVVAVDILSEEDAEELKELYEELAEKYGKEKVEKVIQVEVDDIPP
B17: GBRAPL2_128_7299 (protein)
chain: MKLVEIDITIENKEEAELVKKILEEIAKKGSEEVKKLADAAKDLAETLAEEGYGEKGTVVDILSDEDAEELKKLYEELAEKYGKEKVEKRIKLEVDDIPP
B18: GBRAPL2_128_7283 (protein)
chain: MKLVEIDITVKNEEEYKLAKEVLKEIAEKGSPAVAKLADAALDMLESEKEEGFKDGVTVADILTEEEAEELKKLYEELAKKYGEEKVKKIIELTVDDIPP
B19: GBRAPL2_128_7287 (protein)
chain: MKLVTIDITIENEEEYELAEKVLEELARRGSPAVADLADAALDMVRSAKEDGYNENVAVTDILSPEDAAELKALLEELAKEYGEEKVNRIIKLEVDDIPP
B20: GBRAPL2_128_7274 (protein)
chain: MKIVEIDIDIKNEEQYELALEVLDRIAANSSPAVADLADAARDLAESAKEEGFDENVSAVDVLSDEDAAELQAIYDEIAAELGEEKVNSVVKLTIDPLEP
B21: GBRAPL2_151_7303 (protein)
chain: GWKEEAIKALEEAAKAAEEAAKALSPEHELERTELELLAGGFEADAILIEETDDEEEIKRLVKEAAEMAKDAAKLAKKLGLEKEAKKLEKIAEKLKKLAE
B22: GBRAPL2_128_7293 (protein)
chain: MKIVEVDIEIKNEEEAEKVKAAFDEIAERGSPAVAKLADAAKDMAESLLEDGFDEKGTVVDVLSDEDAAELRELYEELAKEYGEEFMNENIKLTIDDIPP
B23: GBRAPL2_128_7281 (protein)
chain: MKLVTIDIDVENEEEYELVKKVLDEIIEKGSPEVADLADAAKDMLEESKKEGFKEKVSVADILSDEEAEELKKLFEELAKKYGEEKVNKHIELEIDDLPP
B24: GBRAPL2_128_7289 (protein)
chain: MKLVTLDIDIENEEEFKLAKKVLEELAKKGSPAVADLANAALDMVEEAEKDGYNEKVSVADILSEEDAEELKKLLEELAKKYGEEKVKKIIKLEIDELPP
B25: GBRAPL2_128_7294 (protein)
chain: MKIVEIDLDIKNEEEANLAKEILKEIAAKSSEKVKDLMDAAIDMVESLEEDGYDEKATVVDVLSEEDAEELKKLYEEEAKKYGEEKVNKIIKLEISDIPP
B26: GBRAPL2_151_7305 (protein)
chain: SEKEKAIELLEEAAKAAEEAIKKLSEEQELAKTEFELIAGGLEALAILVEETDDEEEIKRLIKEAAELTEDAAKLAEELGLEEEAKKLKEISKELKKLAE
B27: GBRAPL2_128_7276 (protein)
chain: KKIVSIDVDLKDEESYELALKILEEIAEKSSPKVKELAEAAKDLAEAAKEEGFGETVTAVDILSDEEVEELKKIYAEIKKKYGEEKVNSVVKIEIDELKP
B28: GBRAPL2_128_7295 (protein)
chain: MKIVEIDIDIKNEEEAELVKEIFKEIAEKSSPEIKKLMDAAIDMVESLKEDGYDEKGTVVDILSKEDAEELKKLYEEEAEKYGKEKVEKIIKLEISDIPP
B29: GBRAPL2_128_7296 (protein)
chain: MKIVEIDIDVENEEEAELVLEILEEISKKSSPEVKKLMDAAKDMVESLKEDGYDEKATVVDILSEEDAKELEELYKEEAKKYGEEKVKKIIKLEIDEIPP
B30: GBRAPL2_128_7275 (protein)
chain: MKIVEIDVDIKNEEQYNLALEILDEIAENSSPAVADLADAAKDLAESSKERGFDENVTAVDVLSEEDAEELRRIYEEIAEKLGREKVESVVRLEISDLEP
B31: GBRAPL2_128_7278 (protein)
chain: MKLVEIDIDIKNEEEYELAKKVLKRIAEEGSPEVSKLADAALDLVEENKEEGFKYSRTVVDILSEEDAEELKELFEKLAEEYGKEKVEKVIKLEIDDIPP
B32: GBRAPL2_128_7285 (protein)
chain: MKLVTIDIKVENEEEYELAKKVLDEIAEEGSPAVAKLADAARDMLESEKEEGFKDGVSVADILSDEEAEELKELYEKLAEKYGKEKVNKIIELTVDDLPP

GABARAPL2, P60520, sequence (P60520 whole entry, the tested form may be a part): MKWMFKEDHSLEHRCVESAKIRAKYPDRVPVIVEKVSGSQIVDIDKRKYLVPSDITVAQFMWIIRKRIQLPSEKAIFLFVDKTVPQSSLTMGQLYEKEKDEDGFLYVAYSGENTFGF

This test concerns the target GABARAPL2, P60520. Briefly: median log2 fold change of GCK-ALFA target abundance (FLAG IP / Myc IP barcode read proportion) (log2 ratio); each designed protein is fused to an ALFA-tag nanobody in HEK293 cells to bring the named protein to FLAG-tagged glucokinase (GCK); Myc marks an untargeted standard; higher = target protein stabilised (more abundant). The conditions noted are these: target protein: 3xFLAG-MCP-GCK-ALFA reporter; HEK293 landing pad (RPLP). In short, it runs like this: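 Binders fused to an ALFA nanobody were recombined as a library into HEK293 landing-pad cells, which were induced with 2 μg mL^−1 doxycycline and then transfected to express a FLAG-tagged target and a Myc-tagged standard. After 48 h, circular RNA barcodes recovered by anti-FLAG and anti-Myc immunoprecipitation of lysates were reverse transcribed, amplified and sequenced. Each binder's target abundance is the median log2 ratio of FLAG to Myc barcode read proportions, from barcodes present at ≥10^−7 in both replicates, binders carrying ≥3 barcodes per replicate, a 10^−6 pseudocount and pooled replicates.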
With B1, the “median log2 fold change” value was -0.551.
Take B2: the “median log2 fold change” value is -0.194.
With B3 the figure was -0.0335.
In the case of B4, the “median log2 fold change” value came out at 0.0343.
For B5, the “median log2 fold change” value was -0.539.
As for B6, the “median log2 fold change” value was -0.397.
As to B7, the “median log2 fold change” value is -0.381.
B8: the “median log2 fold change” value was -0.203.
With B9 the figure was 0.0557; with B10, 0.0733.
With B11, the “median log2 fold change” value is -0.586.
Take B12: the “median log2 fold change” value was 0.271.
Regarding B13, the “median log2 fold change” value was -0.166.
With B14 the figure was -0.128; with B15, 0.2.
As to B16, the “median log2 fold change” value is -0.794.
As for B17, the “median log2 fold change” value was -0.468.
With B18, the “median log2 fold change” value is -0.458.
With B19, the “median log2 fold change” value is -0.633.
B20: the “median log2 fold change” value was -0.506.
On to B21, for which the “median log2 fold change” value was 0.179.
Turning to B22, the “median log2 fold change” value was -0.421.
Regarding B23, the “median log2 fold change” value was -0.33.
Consider B24, for which the “median log2 fold change” value is -0.0985.
As for B25, the “median log2 fold change” value turned out to be 0.042.
Turning to B26, the “median log2 fold change” value is -0.356.
Regarding B27, the “median log2 fold change” value is -0.258.
Turning to B28, the “median log2 fold change” value was -0.663.
For B29, the “median log2 fold change” value is -0.305.
Regarding B30, the “median log2 fold change” value was -0.585.
Turning to B31, the “median log2 fold change” value was determined as 0.112.
Take B32: the “median log2 fold change” value is -0.134.
